# This is a sample that favours compounds with a hit; in the whole collection about 9.4% have one here.
# FLuc modulator: counter-screen for miR-21 project: firefly luciferase inhibitors or activators; P08659; purified FLuc, Km substrates, luminescence inhibition; Potency, µM (highest dose often 57.5 µM), for inactives: at the highest dose activity change, negative = inhibition, hits mostly inhibitors; hit rate 6.9% among 360,000; AID 588342;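 note: plate controls were vehicle for no effect and reference inhibitor for full effect; nearly all actives have a fitted effect of over 55% in size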
# Target sequence (P08659 whole entry, looked up): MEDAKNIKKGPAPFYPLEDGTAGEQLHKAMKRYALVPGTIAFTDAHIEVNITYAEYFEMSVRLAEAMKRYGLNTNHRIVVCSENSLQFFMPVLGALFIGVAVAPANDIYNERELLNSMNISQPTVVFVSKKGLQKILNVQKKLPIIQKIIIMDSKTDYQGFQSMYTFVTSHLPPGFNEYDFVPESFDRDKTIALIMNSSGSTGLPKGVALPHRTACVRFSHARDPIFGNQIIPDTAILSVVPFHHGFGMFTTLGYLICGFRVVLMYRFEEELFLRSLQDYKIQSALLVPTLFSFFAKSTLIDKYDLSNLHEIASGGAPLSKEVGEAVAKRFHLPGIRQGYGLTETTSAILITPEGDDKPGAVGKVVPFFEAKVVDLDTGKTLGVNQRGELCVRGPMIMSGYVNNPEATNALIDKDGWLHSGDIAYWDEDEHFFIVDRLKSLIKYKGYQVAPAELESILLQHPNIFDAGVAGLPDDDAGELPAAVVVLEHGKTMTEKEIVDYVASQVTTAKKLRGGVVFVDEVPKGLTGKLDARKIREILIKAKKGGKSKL
#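 Biochemical qHTS of compounds, final roughly 60 µM downward over six points, against 10 nM purified firefly luciferase using Km concentrations of substrates (10 uM D-luciferin, 10 uM ATP) in Tris acetate pH 7.5 buffer; luminescence output.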
# ELG1 repair inh: inhibitors of ELG1-dependent DNA repair in HEK293T cells. HEK293T ELG1-luciferase reporter, luminescence, 16 h; DNA damage induced by 5-fluorouridine. Potency, µM (highest dose often 46.1 µM), inactives show at the highest dose activity change, negative = inhibition, most hits filed as inhibitors. hit rate 2.3% among 330,000; note: % is set by controls: 0 for no effect and ±100 for the full control effect; nearly all actives have a fitted effect of over 55% in size
#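 Step one: seed 2,000 cells per well. Step two: pin-transfer compound or DMSO alongside 5-fluorouridine. Step three: incubate 16 hr, 37 °C, 5% CO2. Step four: add ONE-Glo, wait 30 min, read luminescence.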
# Rab9 promoter act: activators of Rab9 promoter | Huh7 Rab9 promoter-luciferase reporter, luminescence, 24 h | Potency, µM (highest dose often 9.22 µM), for inactives: at the highest dose activation, negative = inhibition, most hits filed as activators | hit rate 2.8% among 320,000 | AID 485297; note: % of control where 0% means no effect; nearly all actives have a fitted effect of over 60% in size
#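 Luciferase signal after 10 min detection reagent at ambient indicates Rab9 promoter upregulation; stably transfected Huh7 cells were treated 24 h with compound in DMSO at 37 °C, 5% CO2.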
# SMN2 splice enh: increases expression of the SMN2 splice variant. HEK293 SMN2-luciferase splicing reporter, luminescence, 30-36 h. AID 1458. hit rate 2.8% among 210,000. Potency, µM (doses to about 46.1 µM), inactives show top-dose activity change, positive = activation, most hits filed as activators; note: % of control where 0% means no effect; nearly all actives have a fitted effect of over 55% in size
#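 HEK293 cells carry an SMN2 […]–luciferase reporter in which exon 7 inclusion puts luciferase in frame. Cells were plated 10-12 h before compound addition, then incubated 30-36 h at 37C. ONE-Glo luminescence was read; sodium butyrate at 4.5 mM final served as control.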
# ELG1 genotoxic: inducers of genotoxicity in HEK293T ELG1-luciferase cells; HEK293T ELG1-luciferase reporter, luminescence, 16 h; Potency, µM (highest dose often 46 µM), inactives show at the highest dose activity change, positive = activation, usual class: activators; hit rate 1.3% among 330,000; AID 504466; note: % of control where 0% means no effect; nearly all actives have a fitted effect of over 60% in size
#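 Cells (2,000/well) expressing the ELG1-luciferase fusion are dosed by pin tool and kept 16 hr at 37 °C, 5% CO2. Signal comes from ONE-Glo luciferase reagent after 30 min at room temperature.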
# NPC1 prom act: activators of NPC1 promoter. Potency, µM (titrated, usually from 9.22 µM), for the others: at the highest dose activation, usual class: activators. Huh7 NPC1 promoter luciferase reporter, 24 h. hit rate 2.4% among 320,000; note: % of control where 0% means no effect; nearly all actives have a fitted effect of over 60% in size
#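 Huh7 reporter cells (NPC1 promoter driving luciferase) are dosed with compound for 24 h at 37 °C, 5% CO2; luciferase detection reagent is then added and luminescence measured after 10 min at ambient temperature.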
# Numbers without * were called inactive; ? = inconclusive; / = not tested or not shown; [ ] = dose if it differs, or a comment. Calls come from the whole dose curve; as a rule, active = well fitted curve in the direction sought with a large enough effect; inconclusive = small, poorly fitted or top-dose-only effect, or another doubt; inactive = no such curve, though single readings can be large; an effect the other way counts as inactive or inconclusive. Potency is the fitted concentration of half-maximal effect.
SMILES,FLuc modulator,ELG1 repair inh,Rab9 promoter act,SMN2 splice enh,ELG1 genotoxic,NPC1 prom act
CC(=O)c1cc(C)oc1C,/,/,/,18%,/,/
O=C(NCCc1cccs1)C1CC(c2ccc([N+](=O)[O-])cc2)=NO1 (stereo not given),13µM*,?,2.5µM*,?,?,3.5µM*
CNS(=O)(=O)c1cccc(C(=O)OCc2cc(=O)oc3c(C)c(O)ccc23)c1,-8%,23µM*,1%,/,-21%,-7%
O=C(CCc1ccccc1)NCC(=O)N/N=C/c1ccc(O)cc1O,-4%,8.2µM*,-16%,/,?,-9%
Cc1ccccc1/C=N/Nc1nc2ccccc2c(=O)n1O,15µM*,26%,7%,/,17%,13%
O=C1c2cccc3c(N4CCCCC4)ccc(c23)C(=O)N1c1cccc(O)c1,19µM*,8%,0%,-10%,12%,0%
CCOC(=O)c1ccccc1NC(=O)c1sc2nc3n(c(=O)c2c1C)CCCC3,5%,/,/,/,/,/
Cc1ccc(CSCC(=O)Nc2ccccc2C(=O)O)cc1,12µM*,?,2.8µM*,/,8%,3.5µM*
CCSc1cc(C)nc2c(-c3ccc(Cl)cc3)c(C)nn12,-1%,9%,-1%,-12%,1%,-3%
Cc1ccc(C(=O)N2CCCN(c3nc4cc5c(cc4cc3C#N)OCO5)CC2)cc1,-13%,?,7%,/,-3%,0%
O=C(O)c1ccc(N/C(=N\S(=O)(=O)c2ccc(Cl)cc2)c2ccccc2)cc1,-18%,?,-1%,/,2%,-3%
CC(C)OC(=O)c1ccc2nc3ccccc3nc2c1,1.7µM*,?,0.71µM*,/,?,2.8µM*
O=C(Oc1coc(CSc2ncccn2)cc1=O)c1ccccc1[N+](=O)[O-],6.7µM*,-12%,3%,5%,-16%,-5%
O=C(CCc1nnc(CCCCc2ccccc2)o1)NCCn1cccn1,4%,6%,1%,11%,0%,-1%
CNc1nnc(-c2ccc(OC)cc2)s1,12µM*,?,3.2µM*,13µM*,16µM*,2.8µM*
O=C(Nc1c(Cl)cccc1Cl)c1cc(-c2cccc(O)c2)on1,24µM*,/,/,?,/,/
Cn1nc(-c2ccc(Cl)cc2)c2cc(C(=O)NCC3CCCO3)sc21 (stereo not given),-2%,16µM*,0%,7%,-6%,-12%
O=C(/C=C/c1cccc(Cl)c1)NCc1cccs1,?,10%,8%,-2%,2%,10%
Cc1cccc(-c2noc(CCC(=O)NCc3ccco3)n2)c1,-4%,0%,-1%,3%,5%,0%
Cc1ccccc1C(=O)Nc1cccc(-c2cn3cccnc3n2)c1,-4%,/,/,/,/,/
CC(C)(C)c1ccc(C(=O)NCCc2ccccc2)cc1,0.76µM*,?,0.089µM*,/,?,0.35µM*
Cc1ccc2oc(-c3cccc(NC(=O)Cc4ccc(Cl)cc4)c3)nc2c1,1%,/,/,-5%,/,/
N#Cc1c(-c2ccccc2)cc(-c2ccccc2)nc1SCC(O)CS(=O)(=O)Cc1ccc(Cl)cc1 (stereo not given),?,/,/,-5%,/,/
Cc1ccc(/C=C2\Oc3cc(OC(=O)N4CCOCC4)ccc3C2=O)cc1,2.1µM*,18%,14%,-17%,-2%,8%
O=C(CCc1nnc(Cc2c[nH]c3ccccc23)o1)NC1CCCC1,4%,0%,-3%,/,0%,-8%
O=C1N/C(=N/Nc2ccccc2)S/C1=C\c1ccccc1,13µM*,28%,10%,?,10%,10%
CCc1nc(-c2ccc(OC)c(OC)c2)cc2cc(OC)c(OC)cc12,-15%,26µM*,-3%,7%,3%,-6%
Cc1ccc(Nc2nc3ccccc3n3cnnc23)cc1C,?,?,?,/,10%,1.1µM*

# Screening data deposited in PubChem BioAssay by National Center for Advancing Translational Sciences (NCATS).
